High-throughput results from PubChem BioAssay.
Nox1 inh: inhibitors of human NADPH oxidase 1 (Nox1); Q9Y5S8; HT29 cells, luminol chemiluminescence ROS; inhibition, % at 6.7 µM; hit rate 0.81% among 16,000; AID 1792
Target sequence (Q9Y5S8 whole entry, looked up): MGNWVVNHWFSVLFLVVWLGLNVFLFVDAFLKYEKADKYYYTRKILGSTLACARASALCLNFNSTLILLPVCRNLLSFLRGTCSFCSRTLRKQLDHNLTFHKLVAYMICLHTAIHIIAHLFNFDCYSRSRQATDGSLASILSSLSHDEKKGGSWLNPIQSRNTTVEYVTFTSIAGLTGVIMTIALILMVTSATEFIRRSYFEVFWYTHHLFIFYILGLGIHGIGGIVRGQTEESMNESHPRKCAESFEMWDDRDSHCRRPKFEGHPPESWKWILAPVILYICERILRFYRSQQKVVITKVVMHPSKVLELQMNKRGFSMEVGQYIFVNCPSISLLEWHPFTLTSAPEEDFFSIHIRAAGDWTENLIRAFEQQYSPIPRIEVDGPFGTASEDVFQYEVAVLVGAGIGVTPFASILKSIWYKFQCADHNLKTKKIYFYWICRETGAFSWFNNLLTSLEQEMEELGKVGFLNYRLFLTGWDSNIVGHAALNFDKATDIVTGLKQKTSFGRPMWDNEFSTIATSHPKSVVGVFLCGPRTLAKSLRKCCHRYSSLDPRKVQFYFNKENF
NOTCH ag: agonists of NOTCH signaling; NOTCH signaling luciferase reporter cells, luminescence; activation, % at 2.5 µM; hit rate 0.4% among 15,000; in the data active = activation above about 2.2%
Luminol counter: counter-screen for Nox1 inhibitors: inhibitors of luminol chemiluminescence; HRP/luminol/H2O2 chemiluminescence counterscreen; inhibition, % at 6.7 µM; hit rate 0.4% among 16,000; AID 1823; note: reference of the scale not given here
An asterisk follows results filed as active. In the library only some 1.8% were active in any assay of this set; here they are far more common. Cut-off read from the data, not from the text of the source, unless noted: active = inhibition above about 75%; inactive = the rest.

SMILES	Nox1 inh	NOTCH ag	Luminol counter
N#CC(C#N)=Cc1csc([N+](=O)[O-])c1	-56.5	-0.6	4.5
c1ccc2c(c1)CCc1c-2[nH]c2ccccc12	-11.0	-0.6	5.8
CNC(=O)Oc1ccc(-c2nc(CSc3ccc(Cl)cc3)cs2)cc1	-27.2	0.2	101.7*
